From PubChem
Shown are actives, neighbours in structure and some others; about 8.9% of the full set was active somewhere.
D3 antag: D3 dopamine receptor (human) antagonism; D3R cells, DiscoveRx beta-arrestin luminescence, antagonist mode; stronger effect = lower value; AID 652054; 360,000 compounds, 2.5% hits; max response, negative = inhibition, %; P35462; in the data active = max response below about -50%; inconclusive = no clear call, values can overlap the other calls; also: % is scaled to controls: 0 for no effect and ±100 for the full control effect
Target sequence (P35462 whole entry, looked up): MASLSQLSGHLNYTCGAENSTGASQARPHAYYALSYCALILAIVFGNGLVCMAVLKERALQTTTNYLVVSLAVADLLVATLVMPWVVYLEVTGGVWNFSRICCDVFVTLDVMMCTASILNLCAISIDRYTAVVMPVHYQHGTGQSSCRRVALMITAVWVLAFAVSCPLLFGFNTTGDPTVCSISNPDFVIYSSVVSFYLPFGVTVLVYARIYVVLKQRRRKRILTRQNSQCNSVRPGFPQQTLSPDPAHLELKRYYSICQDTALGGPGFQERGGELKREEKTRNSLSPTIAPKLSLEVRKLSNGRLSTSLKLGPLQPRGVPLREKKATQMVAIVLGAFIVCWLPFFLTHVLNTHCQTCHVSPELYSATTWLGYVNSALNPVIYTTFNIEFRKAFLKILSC
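Cells expressing the human receptor were seeded at 1500 cells/well, incubated overnight at 37 degrees C in 5% CO2, then exposed to library compounds with dopamine controls for 90 minutes at 37 degrees C before luminescent detection.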
MCF10A rereplic: induces DNA re-replication in MCF 10a normal breast cells; MCF 10A DNA re-replication, Hoechst nuclear intensity, 48 h; Potency, µM (titrated, usually from 46.1 µM), for the others: at the highest dose activity, positive = re-replication, usual class: activators; 350,000 compounds, 2.9% hits; AID 624296; also: potency is read from the fitted curve at half-maximal effect; % of control where 0% means no effect; nearly all actives have a fitted effect of over 50% in size
KB-V1 MDR tox: KB-V1 MDR subline cytotoxicity. 400,000 compounds, 3.4% hits. Potency, µM (series often up to 46.1 µM), actives largely listed as cytotoxic. KB-V1 MDR cells viability, CellTiter-Glo, 72 h; also: potency is read from the fitted curve at half-maximal effect; % is scaled to controls: 0 for no effect and ±100 for the full control effect; nearly all actives have a fitted effect of over 60% in size
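Drug-selected KB-V1 cells, grown in DMEM lacking phenol red with 10% FBS, receive compound titrations; after three days at 37 degrees C, surviving cell ATP is quantified by CellTiter-Glo luminescence and responses normalized and curve-fitted.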
SW480 rerep: induces DNA re-replication in SW480 colon adenocarcinoma cells; SW480 DNA re-replication, Hoechst DNA content imaging, 48 h; Potency, µM (titrated, usually from 46.1 µM), without a hit: at the top dose re-replication activation, hits mostly activators; 340,000 compounds, 1.8% hits; also: potency is read from the fitted curve at half-maximal effect; % of control where 0% means no effect; nearly all actives have a fitted effect of over 55% in size
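Image-based DNA-content assay: after two days of treatment, nuclei were labelled with the DNA dye Hoechst and imaged, and hits were compounds raising the count of nuclei showing high fluorescence intensity.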
KB-3-1 cytotox: kills parental KB-3-1 adenocarcinoma cells. KB-3-1 viability, CellTiter-Glo ATP luminescence, 72 h. Potency, µM (highest dose often 46.1 µM), most hits filed as cytotoxic. 400,000 compounds, 1.4% hits. AID 1347075; also: potency is read from the fitted curve at half-maximal effect; % is scaled to controls: 0 for no effect and ±100 for the full control effect; nearly all actives have a fitted effect of over 60% in size
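KB-3-1 parental drug-naive adenocarcinoma cells in DMEM/10% FBS, incubated 72 h at 37 C with pin-transferred compounds across a concentration series. Viability by CellTiter-Glo luminescence; concentration-response curves fitted after normalization.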
D3 ag: agonists of human D3 dopamine receptor; P35462; D3R DiscoveRx beta-arrestin cells, luminescence, 90 min; max activation, %; 410,000 compounds, 0.58% hits; in the data active = max activation above about 30%; also: 0% is about no effect
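Cells at 1500/well, incubated overnight, then treated with pinned compounds (dopamine as control) for 90 min at 37 degrees C. DiscoveRx reagent added for 30 - 60 minutes at room temperature; luminescence read.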
Starred values were filed as active, the others as inactive; i = inactive; ? = inconclusive; · = no result shown; ! = a repeat was not active; [ ] = another dose, or the depositor's remark. Unless noted, calls follow the shape of the dose curve; as a rule, active = well fitted curve in the direction sought with a large enough effect; inconclusive = small, poorly fitted or top-dose-only effect, or another doubt; inactive = no such curve, though single readings can be large; an effect the other way counts as inactive or inconclusive.

SMILES | D3 antag | MCF10A rereplic | KB-V1 MDR tox | SW480 rerep | KB-3-1 cytotox | D3 ag
Cc1noc(C)c1S(=O)(=O)NCCc1csc2nc(-c3ccc(F)cc3)nn12 | · | · | · | · | · | -2
COc1cccc(-c2cnc3c(NC=O)cc(-c4ccc(N(C)C)cc4)cn23)c1 | 2 | · | ? | · | ? | 4
CS(=O)(=O)N(CC(=O)Nc1ccc2c(c1)OCCO2)c1ccc2c(c1)OCO2 | 0 | 11% | i | -4% | i | -3
S=c1[nH]nc(-c2ccc3ccccc3n2)n1-c1cc(Cl)cc(Cl)c1 | -1 | 20% | 16µM* | -1% | i | 4
Cc1ccccc1NC(=O)N1CCN(C(=O)c2ccco2)CC1 | -7 | 6% | i | ? | i | 1
CN1CCN(S(=O)(=O)c2ccc(Sc3nnnn3-c3ccccc3)c([N+](=O)[O-])c2)CC1 | -20 | 6.5µM* | ? | 16µM* | ? | -3
CCC(C)[C@H](NC(=O)NC1CCN(Cc2ccccc2)CC1)C(=O)OC (some centres not stated) | -50* | 9% | i | -6% | i | -38
Cc1ccc(NC(=O)CN2CC(C)SC2=NC2CCCCC2)cc1 (configuration not stated) | -96*! | ? | ? | ? | i | -16
COc1ccccc1CNC(=O)CCc1c(C)nc2c(c(C)nn2-c2ccc(C)c(C)c2)c1C | · | · | ? | · | i | 0
CCn1cc(CN2CCC(C(=O)Nc3ccc(Oc4ccccc4)nc3)CC2)cn1 | 3 | 10% | · | -4% | · | -20
COc1ccc(-c2cc(C(F)(F)F)nc(SCC(=O)NCc3ccco3)n2)cc1OC | 18 | -1% | i | -4% | i | -4
Cc1ccccc1CSCC(=O)Nc1ccccc1-c1ccccc1 | 0 | 17% | 23µM* | ? | i | -9
CCN(CC)S(=O)(=O)c1cccc(C(=O)N[C@H](C(=O)Nc2nc3ccccc3s2)C(C)C)c1 | -24 | 27% | i | -1% | i | -24
CN(C)c1ccc(N=Cc2nc(-c3ccccc3)oc2OC(=O)c2ccccc2)cc1 | -13 | -4% | i | -1% | i | -8
Cc1nn(-c2ccc(F)cc2)c(Cl)c1/C=C/C(=O)OCC(=O)Nc1ccc(F)cc1F | 10 | 15µM* | i | 1% | i | 1
CCCN(CC(=O)Nc1ccc(Cl)cc1Cl)C(=O)CC(NC(C)=O)c1ccccc1 (configuration not stated) | ? | -1% | i | 2% | i | -40
OCCC1CN(CCCc2ccccc2)CCN1CCc1ccccc1 (configuration not stated) | -18 | 21µM* | i | -6% | i | -20
O=C(Nc1ccccn1)Nc1ccccc1Cl | 16 | -3% | i | 2% | i | 2
O=C(Nc1ccccc1F)N(CCCN1CCOCC1)Cc1cc2cc3c(cc2[nH]c1=O)OCCO3 | -55* | 13% | i | 1%[9.22 µM] | i | 2
O=C(CSC1=Nc2ccccc2C2=NC(Cc3ccccc3)C(=O)N12)Nc1ccccc1C(F)(F)F (configuration not stated) | · | · | i | · | i | -10
CCCN(CCO)Cc1ccc(Cl)c(Cl)c1 | -59* | -5% | i | -2% | i | -32
OCCNCc1ccc(OCc2ccc(Cl)cc2Cl)cc1 | -23 | ? | i | 4.1µM* | i | -10
Cc1ccc(CSc2nc3cccnc3n2Cc2ccc(C(=O)NCCc3cccs3)cc2)cc1 | · | · | · | · | · | -18
CCOC(=O)c1[nH]c2ccc(OC)cc2c1NC(=S)N1CCN(C(=O)OCC)CC1 | -8 | 3% | i | 5% | i | -7
Cc1cc(-c2ccc(S(=O)(=O)NCc3ccccc3Cl)s2)on1 | · | · | i | · | i | -14
SMILES | D3 antag | MCF10A rereplic | KB-V1 MDR tox | SW480 rerep | KB-3-1 cytotox | D3 ag
CC1(C)c2[nH]c3ccccc3c2C[C@@H]2C(=O)N(Cc3ccccc3)C(=O)N21 | · | 23µM* | ? | ? | i | ·
C=CCNc1nc(-c2cccc(OC)c2O)nc2ccccc12 | 4 | 23µM* | i | 4% | i | 6
O=C(NCCc1csc(-c2cccnc2)n1)c1ccc(Cl)cc1 | -3 | 12µM* | i | ? | i | -13
CCNc1c(C(=O)O)ccc2c1C(=O)c1ccccc1C2=O | ? | -9% | i | -3% | i | -14
COc1ccc(N2CCN(C(=O)CSc3nnc4c5cc(C)ccc5n(C)c4n3)CC2)cc1 | 21 | -3% | i | -7% | i | 43*
Cc1cccc(-c2c3c(=O)n(C)c(=O)n(C)c3cn2-c2cc(N)c(Cl)cc2Cl)c1 | · | · | · | · | · | 9
CCc1ccc(NC(=O)CSc2nc3c(sc4ccccc43)c(=O)n2CCCOC)cc1 | · | · | i | · | i | -8
CCOc1ccccc1NC(=O)Nc1cnccn1 | 5 | -8% | 6.5µM* | 6% | i | 5
Cn1c(N)c(C(C[N+](=O)[O-])c2c(F)cccc2Cl)c(=O)n(C)c1=O (configuration not stated) | 0 | ? | i | 16µM* | ? | 1
COc1cc(C(=O)Oc2cccc(C=O)c2)cc(OC)c1OC | 9 | 2% | i | 16µM* | i | 21
CCCc1ccc(-c2cc(C(=O)NN3CCOCC3)c3ccccc3n2)cc1 | -7 | 26% | 5.2µM* | 12% | i | 6
COc1ccc2cc3c(N)nn(C(=O)c4ccccc4Cl)c3nc2c1 | 3 | 23% | ? | 4.1µM* | ? | 5
CCc1ccc(N=C2NC(=O)/C(=C/c3cc(OC)c(O)c(OC)c3)S2)cc1 | -23 | ? | ? | 11% | i | -9
CS(=O)(=O)N(CC(=O)Nc1ccc2c(c1)OCO2)c1ccccc1 | 5 | 21µM* | i | 4% | i | 4
Cc1ccc(C(=O)COC(=O)c2cccc(NC(=O)c3ccc([N+](=O)[O-])cc3[N+](=O)[O-])c2)cc1 | ? | ? | 18µM* | 26% | ? | -2
COc1cccc(NC(=O)C2CCN(C(=O)[C@@H]3Cc4ccccc4CN3C(=O)OC(C)(C)C)CC2)c1 | 33 | -30% | i | 7% | i | 2
CC1CCC(NC(=O)c2cccc(S(=O)(=O)N3CCOCC3)c2)CC1 (configuration not stated) | -7 | · | ? | · | i | 2
O=C(NCc1ccccn1)C1CCN(S(=O)(=O)N2CCC3(CC2)OCCO3)CC1 | ? | ? | i | 12µM*! | i | 3
